Shown are actives, neighbours in structure and some others; about 3.7% of the full set was active somewhere.
MazF activator = activators of E. coli MazEF toxin-antitoxin RNase; FAM/BHQ RNA-DNA oligo cleavage fluorescence, 5 h; 350,000 tested, 0.32% active; P0AE70; activation, % at 20 µM; AID 504720; in the data active means activation above about 50%
Target sequence (P0AE70 whole entry, looked up): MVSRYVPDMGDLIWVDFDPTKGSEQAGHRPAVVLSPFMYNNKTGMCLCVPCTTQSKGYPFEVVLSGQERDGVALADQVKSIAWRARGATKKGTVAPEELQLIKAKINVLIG
BoNT-F LC inh = BoNT F light chain protease inhibition; 360,000 tested, 0.22% active; AID 588497; Multiplex microsphere protease cleavage assay, flow cytometry; inhibition, % at 10 µM; in the data active means inhibition above about 35%, passing the limit was not always enough; inconclusive means no clear call, values can overlap the other calls; further: plate controls were buffer without enzyme for full effect and enzyme alone for no effect
BoNT A protease = BoNT A light chain protease inhibition. multiplex microsphere protease substrate cleavage, flow cytometry. AID 588499. 360,000 tested, 0.17% active. inhibition, % at 10 µM; further: plate controls were buffer without enzyme for full effect and enzyme alone for no effect
Anthrax LF inh2 = inhibitors of Bacillus anthracis lethal factor protease. P15917. multiplex microsphere protease cleavage assay, LF. inhibition, % at 10 µM. 360,000 tested, 0.12% active. AID 588501; further: plate controls were buffer without enzyme for full effect and enzyme alone for no effect
Bead autofluor = flagged as autofluorescent in microsphere protease counterscreen. AID 624483. compound autofluorescence counterscreen, microsphere flow cytometry; active compounds read high. 360,000 tested, 3.1% active. fluorescence intensity (test concentration not listed); in the data active means fluorescence intensity above about 16000; inconclusive means no clear call, values can overlap the other calls
* hit, by the source's call; u = inconclusive; x = no result shown; ! = not confirmed by another sample. Unless noted, no stated cut-off is given here; in the data, active means inhibition above about 30%; inconclusive means no clear call, values can overlap the other calls; inactive means below that.

SMILES	MazF activator	BoNT-F LC inh	BoNT A protease	Anthrax LF inh2	Bead autofluor
O=C(Nc1ccc2c(c1)OCO2)C1CCN(S(=O)(=O)c2cccs2)CC1	-5	-15	0	-6	7839
COc1ccc(-c2nnc(SCC(=O)N3CCC(Cc4ccccc4)CC3)o2)cc1OC	3	-3	0	-5	22436*
O=C(c1csc2c1CCCC2)N1CCN(c2ccc(F)cc2)CC1	53*	-6	0	-8	7075
COc1ccc2[nH]c(=O)c(CN(C(=O)NC3CCCCC3)C3CCCCC3)cc2c1	3	-4	0	2	10095
Cc1ccccc1Cn1ccc(-c2ccc3c(c2)OCO3)n1	-11	-2	u	0	20609*
C=CCn1c(SCC(=O)Nc2ccccc2OC)nnc1-c1ccccn1	8	-1	-1	-1	16901*
COc1cc(CN2CCN(Cc3ccc([N+](=O)[O-])cc3)CC2)c([N+](=O)[O-])cc1OC	-1	0	0	-1	2343
CCN1C(=O)C(Cc2nc3ccccc3c(=O)n2-c2ccccc2)c2ccccc21 (centres undefined)	1	4	u	-2	19070*
NC(=O)CSc1nnc(-c2ccc(O)cc2)n1Cc1ccco1	8	7	1	-1	3954
CCCCNC(=S)N(C)/N=C/c1c(F)c(F)c(F)c(F)c1F	1	10	0	-1	2090
CCOc1cc([C@H]2[C@@H]3CCCC[C@]3(O)CCN2CC(=O)NCc2ccco2)ccc1O	1	-2	0	-7	22611*
Cc1cc(C)nc(N2CCCC(C(=O)NCc3cccc(C(F)(F)F)c3)C2)n1 (centres undefined)	-3	-15	-1	0	8636
COc1ccccc1-c1nnc(N)s1	6	2	1	-4	3453
c1ccc2[nH]c(-c3ccnc4ccccc34)nc2c1	-1	-5	0	0	17421*!
O=C(NC(=S)NCCN1CCOCC1)c1ccc(Cl)cc1Cl	3	-3	0	-1	3582
COc1ccc(CNC(=O)CN2C(=O)C3CCCN3c3ncc(Cl)cc32)cc1 (centres undefined)	-45	0	u	-3	21975*
CCCCN1C[C@H](COC(=O)CCC)Oc2cccc(F)c2S1(=O)=O	4	-4	0	0	3654
COc1ccccc1/C=C/C(=O)OC(C)CN1CCOCC1 (centres undefined)	1	-4	-3	-3	21922*
Cc1cc(C)cc(OC(=O)CS(=O)c2ccc(C(F)(F)F)cc2[N+](=O)[O-])c1 (centres undefined)	2	5	-2	-10	10026
Cc1ccc(-c2n[nH]c(=S)n2Cc2ccccc2)cc1	1	3	u	-1	22893*
CCc1nc2ccc(C(=O)NCc3ccccc3OC)cn2c1N(CC)Cc1cccc(Br)c1	x	-5	0	-4	4186
CC(C)N1C(=O)CCC1C(=O)NC1CCCC1 (centres undefined)	-2	9	6	-4	20690*
Cc1cc(C)cc(SCc2noc(C(=O)NC(C)C)c2C(=O)NC(C)C)c1	3	3	0	-5	3844
O=C(NC1CCC(O)CC1)c1cc(Cl)c2c(c1)OCCO2 (centres undefined)	-5	-5	0	-5	3457
CN1C(=O)[C@H]2[C@@H](c3ccc(C(F)(F)F)cc3)N[C@]3(CCCN(Cc4ccc(C(F)(F)F)cc4)C3=O)[C@H]2C1=O	-2	-8	0	-8	3765
SMILES	MazF activator	BoNT-F LC inh	BoNT A protease	Anthrax LF inh2	Bead autofluor
CCOC(=O)CSc1nc2ccc(C)cc2cc1C#N	296*	-14	0	-4	9011
O=C1NC[C@H](CCCCN2C[C@H](Cc3ccc(O)cc3)N(CC3CCCCC3)C(=O)C2=O)N(CCC2CCCCC2)C1=O	x	-4	0	-1	5764
COc1ccc(CC(=O)NCc2ccccc2Cl)cc1S(=O)(=O)N1CCOCC1	-3	-1	0	1	23297*
CCc1nnc(NC(=O)CSc2nnc(CNc3ccc(F)cc3)n2C2CCCCC2)s1	6	0	0	-5	16238*
COc1cccc(N2CCN(C(=O)c3ccc(OC)c(S(=O)(=O)NC4CC4)c3)CC2)c1	5	-3	-1	-7	3841
Cc1cccc(C)c1NC(=O)CSc1nnnn1C	-6	-6	-1	-3	9167
COC(=O)c1[nH]c(C)c(/C(O)=C2\C(=O)C(=O)N(CCN(C)C)C2c2cccs2)c1C (centres undefined)	7	-2	1	-5	20496*
O=c1cc(CO)occ1OCc1cccc(F)c1	4	0	u	-1	19821*

Screens: PubChem BioAssay, several laboratories
